The supplement of paper PMC8975748
Where a name gives a salt, the structure may show the parent alone.

Each molecule was assayed on Saccharomyces cerevisiae BY4741 SeMeCo community (assay: z-score of subpopulation abundance vs DMSO median, subpopulation auxotrophic for UM; higher = larger share of this subpopulation than in DMSO controls). Details: 10 µM; 24 h; SM minimal medium; subpopulation (auxotrophy): UM.
Protocol: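 Fluorescent four-plasmid SeMeCo (self-establishing metabolically cooperating S. cerevisiae BY4741 community; plasmids pH-mRuby2, pL-mWasabi, pU-eCFP, pM-TagRFP657) was grown 24 h in minimal SM medium with each Selleck FDA-approved drug at 10 µM in 384-well plates. Cells were fixed and imaged by high-content confocal microscopy. For each auxotrophic subpopulation (and the prototroph), a z-score gives the deviation from the DMSO vehicle-control population median.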
For `CNCc1cc(-c2ccccc2F)n(S(=O)(=O)c2cccnc2)c1` [Vonoprazan Fumarate (TAK-438)], the “z-score of subpopulation abundance” value was -0.09.
In the case of `O=C(O)CCC(=O)Nc1ccc(S(=O)(=O)Nc2nccs2)cc1` [Succinylsulfathiazole], the “z-score of subpopulation abundance” value is reported as 0.02.
With `Cc1ncc([N+](=O)[O-])n1CCOC(=O)c1ccccc1` [Metronidazole Benzoate] the “z-score of subpopulation abundance” value was -0.26.
For `Clc1ccc(C(Cn2ccnc2)OCc2ccsc2Cl)c(Cl)c1` (stereo not given) [Tioconazole], the “z-score of subpopulation abundance” value was 8.69.
`Cc1c(Cl)cccc1Nc1ccccc1C(=O)O` [Tolfenamic Acid] was tested, and the “z-score of subpopulation abundance” value was -0.9.
`COc1ccc(CNc2nc(N3CCC[C@H]3CO)ncc2C(=O)NCc2ncccn2)cc1Cl` [Avanafil] was tested, and the “z-score of subpopulation abundance” value was 0.93.
`CN1C[C@@H]2C[C@H]1CN2c1cc2c(cc1F)c(=O)c(C(=O)O)cn2C1CC1` [Danofloxacin Mesylate] was tested, and the “z-score of subpopulation abundance” value was 0.
For `O=C(O)c1cn(-c2ccc(F)cc2)c2cc(N3CCNCC3)c(F)cc2c1=O` [Sarafloxacin HCl], the “z-score of subpopulation abundance” value was 0.84.
With `CN1CCC[C@@H]1Cc1c[nH]c2ccc(CCS(=O)(=O)c3ccccc3)cc12` [Eletriptan HBr] the “z-score of subpopulation abundance” value was -0.86.
`CCNC(=O)[C@@H]1CCCN1C(=O)[C@H](CCCNC(=N)N)NC(=O)[C@H](CC(C)C)NC(=O)[C@@H](CC(C)C)NC(=O)[C@H](Cc1ccc(O)cc1)NC(=O)[C@H](CO)NC(=O)[C@H](Cc1c[nH]c2ccccc12)NC(=O)[C@H](Cc1c[nH]cn1)NC(=O)[C@@H]1CCC(=O)N1` [Leuprolide Acetate] was tested, and the “z-score of subpopulation abundance” value was 0.23.
With `NC(=O)N1c2ccccc2C=Cc2ccccc21` [Carbamazepine] the “z-score of subpopulation abundance” value was -0.23.
With `C[C@@H](NCCCc1cccc(C(F)(F)F)c1)c1cccc2ccccc12` [Cinacalcet HCl] the “z-score of subpopulation abundance” value was -0.3.
With `CCCCN(CCCC)CC(O)c1cc(Cl)cc2c1-c1ccc(Cl)cc1/C2=C/c1ccc(Cl)cc1` (stereo not given) [Lumefantrine] the “z-score of subpopulation abundance” value was 2.56.
In the case of `CO/N=C(\C(=O)N[C@@H]1C(=O)N2C(C(=O)O)=C(CSC(=O)c3ccco3)CS[C@H]12)c1csc(N)n1` [Ceftiofur HCl], the “z-score of subpopulation abundance” value is reported as 1.05.
In the case of `CO[C@@]1(NC(=O)Cc2cccs2)C(=O)N2C(C(=O)O)=C(COC(N)=O)CS[C@@H]21` [Cefoxitin sodium], the “z-score of subpopulation abundance” value is reported as -0.63.
For `CN1CCC(=C2c3ccccc3C=Cc3ccccc32)CC1` [Cyproheptadine hydrochloride], the “z-score of subpopulation abundance” value was -0.25.
`CC(C)C(=O)c1c(C(C)C)nn2ccccc12` [Ibudilast] was tested, and the “z-score of subpopulation abundance” value was 1.06.
For `Cc1ccnc(NS(=O)(=O)c2ccc(N)cc2)n1` [Sulfamerazine], the “z-score of subpopulation abundance” value was 0.45.
With `C[C@@H](c1nc(-c2ccc(C#N)cc2)cs1)[C@](O)(Cn1cncn1)c1cc(F)ccc1F` [Isavuconazole] the “z-score of subpopulation abundance” value was 13.4.
For `O=C([O-])CC(O)(CC(=O)[O-])C(=O)[O-].O=C([O-])CC(O)(CC(=O)[O-])C(=O)[O-].[Bi+3].[K+].[K+].[K+].[K+].[K+]` [Bismuth Subcitrate Potassium], the “z-score of subpopulation abundance” value was -2.69.
For `COc1cc2c(cc1OC)C(=O)C(CC1CCN(Cc3ccccc3)CC1)C2` (stereo not given) [Donepezil HCl], the “z-score of subpopulation abundance” value was -0.48.
In the case of `C=CCc1ccc(O)c(-c2ccc(O)c(CC=C)c2)c1` [Honokiol], the “z-score of subpopulation abundance” value is reported as -1.43.
In the case of `O=C(c1ccc(OCCN2CCCCC2)cc1)c1c(-c2ccc(O)cc2)sc2cc(O)ccc12` [Raloxifene HCl], the “z-score of subpopulation abundance” value is reported as -0.85.
For `CCC(=O)NS(=O)(=O)c1ccc(-c2c(-c3ccccc3)noc2C)cc1` [Parecoxib Sodium], the “z-score of subpopulation abundance” value was 0.8.
`CCCCNc1ccc(C(=O)OCCN(C)C)cc1` [Tetracaine HCl] was tested, and the “z-score of subpopulation abundance” value was 0.04.
With `CCOc1ccc2ccccc2c1C(=O)N[C@@H]1C(=O)N2[C@@H]1SC(C)(C)[C@@H]2C(=O)O` [Nafcillin Sodium] the “z-score of subpopulation abundance” value was -0.68.
`CC(C)[C@H]1CC[C@H](C(=O)N[C@H](Cc2ccccc2)C(=O)O)CC1` [Nateglinide] was tested, and the “z-score of subpopulation abundance” value was 0.38.
With `COc1ccc2cc([C@H](C)C(=O)O)ccc2c1` [Naproxen] the “z-score of subpopulation abundance” value was -2.93.
In the case of `CC(=O)OCC[N+](C)(C)C` [Acetylcholine iodide], the “z-score of subpopulation abundance” value is reported as -0.32.
For `C[C@]1(COc2ccc(N3CCC(Oc4ccc(OC(F)(F)F)cc4)CC3)cc2)Cn2cc([N+](=O)[O-])nc2O1` [Delamanid], the “z-score of subpopulation abundance” value was -0.53.
In the case of `Cc1cc(NS(=O)(=O)c2ccc(N)cc2)nc(C)n1` [sulfaisodimidine], the “z-score of subpopulation abundance” value is reported as 0.16.
In the case of `COc1ccc(NS(=O)(=O)c2ccc(N)cc2)nn1` [Sulfamethoxypyridazine], the “z-score of subpopulation abundance” value is reported as 0.13.
With `O=C1Cc2cc(CCN3CCN(c4nsc5ccccc45)CC3)c(Cl)cc2N1` [Ziprasidone HCl] the “z-score of subpopulation abundance” value was -0.51.
`CCCC(=O)OCOC(=O)C1=C(C)NC(C)=C(C(=O)OC)C1c1cccc(Cl)c1Cl` (stereo not given) [Clevidipine Butyrate] was tested, and the “z-score of subpopulation abundance” value was -5.87.
For `CCCCCCCCCCCCCCCC[N+](C)(C)C` [Cetrimonium Bromide (CTAB)], the “z-score of subpopulation abundance” value was 12.1.
In the case of `CC[C@@]1(O)C(=O)OCc2c1cc1n(c2=O)Cc2cc3cc(O)ccc3nc2-1` [Hydroxy Camptothecine], the “z-score of subpopulation abundance” value is reported as -4.43.
In the case of `COC(=O)C1=C(C)NC(C)=C(C(=O)OC(C)C)C1c1cccc2nonc12` (stereo not given) [Isradipine], the “z-score of subpopulation abundance” value is reported as 1.06.
`CC[C@H]1OC(=O)C[C@@H](O)[C@H](C)[C@@H](O[C@@H]2O[C@H](C)[C@@H](O[C@H]3C[C@@](C)(O)[C@@H](O)[C@H](C)O3)[C@H](N(C)C)[C@H]2O)[C@@H](CC=O)C[C@@H](C)C(=O)/C=C/C(C)=C/[C@@H]1CO[C@@H]1O[C@H](C)[C@@H](O)[C@@H](OC)[C@H]1OC` [Tylosin] was tested, and the “z-score of subpopulation abundance” value was 0.88.
`Clc1ccc(COC(Cn2ccnc2)c2ccc(Cl)cc2Cl)c(Cl)c1` (stereo not given) [Miconazole] was tested, and the “z-score of subpopulation abundance” value was 1.59.
`O=C1N=C(O)NC1(c1ccccc1)c1ccccc1` [Phenytoin Sodium] was tested, and the “z-score of subpopulation abundance” value was 0.67.
